Assay [1] relates to TRPC4 beta (transient receptor potential cation channel C4), mouse. The assay is described as follows: activators of mouse TRPC4 channel, confirmation, cell-based, Fluo4 calcium, HEK293 TRPC4beta/mu-opioid, duplicates, 10 µM (AID 2426;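 active = fluorescence ratio normalized to control raised more than 50% in primary screen plus both repeat runs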;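 for activation: percent rise of integrated ratio over buffer wells lacking compound which define 0%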). To be noted: Fluo4 calcium fluorescence, at 10 µM; active compounds read high.
For assay [2], the system named is transient receptor potential cation channel C4 beta (TRPC4), mouse. The experiment in a line: activators of mouse TRPC4 channel, confirmation, cell-based, second round, Fluo4, HEK293 TRPC4beta/mu-opioid, 1 µM (AID 2461).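 For activation: 0% = wells without test compound as baseline of integrated fluorescence ratio.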 To be noted: Fluo4 calcium fluorescence, at 1 µM; active compounds read high.
Assay [3] has as its system TRPC4 (transient receptor potential cation channel C4 beta), mouse. The experiment in a line: positive allosteric modulators of mouse TRPC4, confirmation, cell-based, second round, Fluo-4, HEK293 TRPC4beta/mu-opioid, 1 µM (AID 2554;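 active = primary screen hit whose fluorescence ratio, in both repeats, exceeds the weak agonist control mean by 3 SD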). To be noted: DAMGO EC20, Fluo-4 calcium flux, at 1 µM; active compounds read high.
For assay [4], the system named is TRPC4 beta (transient receptor potential cation channel C4), mouse. The experiment in a line: positive allosteric modulators of mouse TRPC4, confirmation, cell-based, Fluo-4, HEK293 TRPC4beta/mu-opioid (AID 2555;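 active = primary screen hit whose calcium fluorescence ratio, in both repeats, exceeds the weak agonist control mean by 3 SD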). To be noted: DAMGO EC20, Fluo-4 calcium flux, at 10 µM; active compounds read high. (Calcium assays in cells follow changes in intracellular calcium, usually with a dye or a luminescent sensor.)

In assay [5] the target is Short transient receptor potential channel 4 (Mus musculus) (UniProt Q9QUQ5). The assay is described as follows: inhibitors of mouse TRPC4 channel, confirmation, cell-based, Fluo4, HEK293 TRPC4beta/mu-opioid (AID 2636;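 active = calcium signal cut by more than 3 SD below the full-agonist control yet still positive, in both repeats and the earlier primary screen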). To be noted: DAMGO, Fluo4 calcium flux, at 10 µM; active compounds read high.
Short transient receptor potential channel 4 (Mus musculus), sequence (Q9QUQ5 whole entry, looked up): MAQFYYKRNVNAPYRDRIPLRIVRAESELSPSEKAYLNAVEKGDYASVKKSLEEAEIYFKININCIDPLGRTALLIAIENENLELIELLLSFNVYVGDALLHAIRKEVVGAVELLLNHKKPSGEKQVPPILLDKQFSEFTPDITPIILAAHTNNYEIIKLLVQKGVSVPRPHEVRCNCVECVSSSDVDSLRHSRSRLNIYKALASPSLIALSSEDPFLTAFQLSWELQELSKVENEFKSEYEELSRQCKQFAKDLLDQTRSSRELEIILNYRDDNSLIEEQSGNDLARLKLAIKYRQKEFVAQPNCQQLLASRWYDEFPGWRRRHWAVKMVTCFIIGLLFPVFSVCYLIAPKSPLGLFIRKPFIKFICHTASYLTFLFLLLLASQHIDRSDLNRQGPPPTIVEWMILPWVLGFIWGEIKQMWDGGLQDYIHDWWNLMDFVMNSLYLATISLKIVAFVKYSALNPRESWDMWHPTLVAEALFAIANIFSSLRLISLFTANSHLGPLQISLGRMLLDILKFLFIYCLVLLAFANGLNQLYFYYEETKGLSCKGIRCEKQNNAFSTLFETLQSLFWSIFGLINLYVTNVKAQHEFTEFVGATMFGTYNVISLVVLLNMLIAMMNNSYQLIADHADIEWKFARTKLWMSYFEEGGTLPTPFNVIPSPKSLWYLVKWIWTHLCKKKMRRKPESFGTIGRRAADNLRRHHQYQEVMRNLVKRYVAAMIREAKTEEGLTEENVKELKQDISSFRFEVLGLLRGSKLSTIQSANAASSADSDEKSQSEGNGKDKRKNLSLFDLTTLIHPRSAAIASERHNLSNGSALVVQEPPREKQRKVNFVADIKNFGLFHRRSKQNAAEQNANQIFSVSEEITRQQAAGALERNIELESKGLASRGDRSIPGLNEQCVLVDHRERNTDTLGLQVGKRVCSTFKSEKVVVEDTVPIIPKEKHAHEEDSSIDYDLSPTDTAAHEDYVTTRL
Assay [6] shares this target. The assay is described as follows: inhibitors of mouse TRPC4 channel, confirmation, cell-based, second round, Fluo4, HEK293 TRPC4beta/mu-opioid, 1 µM (AID 2637;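 active = calcium signal ratio cut to more than 3 SD under the fully stimulated control mean yet still positive, in both repeats and the primary screen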). To be noted: Fluo4 calcium flux, DAMGO, at 1 µM; active compounds read high.
The target is the same in assay [7]. The assay is described as follows: mouse TRPC4 channel activators, dose response, cell-based, HEK293 TRPC4/mu-opioid, Fluo-4 calcium (AID 434937;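 active = primary screen activator hit with a dose response curve and TRPC4 channel activation at any tested dose; inactive = no activation, no dose response, or not a primary hit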).
The target is the same in assay [8]. The assay is described as follows: mouse TRPC4 channel inhibitors, dose response, cell-based, HEK293 TRPC4/mu-opioid, Fluo-4 calcium (AID 434942;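 active = primary screen inhibitor hit that blocks the TRPC4 channel at some tested dose, yielding a dose curve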).
For assay [9], the target named is Short transient receptor potential channel 6 (Mus musculus) (UniProt Q61143). The assay is described as follows: inhibition of mouse TRPC6 channel, confirmation, selectivity assay for TRPC4 inhibitor project, cell-based, HEK293, membrane potential dye, duplicate (AID 434948;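 active = active in primary screen and both duplicates, each dropping signal beyond three positive-control SD with fluorescence still positive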). To be noted: HEK293 TRPC6, membrane potential dye fluorescence, at 10 µM, stimulated with maximal-effect acetylcholine; active compounds read high.
Short transient receptor potential channel 6 (Mus musculus), sequence (Q61143 whole entry, looked up): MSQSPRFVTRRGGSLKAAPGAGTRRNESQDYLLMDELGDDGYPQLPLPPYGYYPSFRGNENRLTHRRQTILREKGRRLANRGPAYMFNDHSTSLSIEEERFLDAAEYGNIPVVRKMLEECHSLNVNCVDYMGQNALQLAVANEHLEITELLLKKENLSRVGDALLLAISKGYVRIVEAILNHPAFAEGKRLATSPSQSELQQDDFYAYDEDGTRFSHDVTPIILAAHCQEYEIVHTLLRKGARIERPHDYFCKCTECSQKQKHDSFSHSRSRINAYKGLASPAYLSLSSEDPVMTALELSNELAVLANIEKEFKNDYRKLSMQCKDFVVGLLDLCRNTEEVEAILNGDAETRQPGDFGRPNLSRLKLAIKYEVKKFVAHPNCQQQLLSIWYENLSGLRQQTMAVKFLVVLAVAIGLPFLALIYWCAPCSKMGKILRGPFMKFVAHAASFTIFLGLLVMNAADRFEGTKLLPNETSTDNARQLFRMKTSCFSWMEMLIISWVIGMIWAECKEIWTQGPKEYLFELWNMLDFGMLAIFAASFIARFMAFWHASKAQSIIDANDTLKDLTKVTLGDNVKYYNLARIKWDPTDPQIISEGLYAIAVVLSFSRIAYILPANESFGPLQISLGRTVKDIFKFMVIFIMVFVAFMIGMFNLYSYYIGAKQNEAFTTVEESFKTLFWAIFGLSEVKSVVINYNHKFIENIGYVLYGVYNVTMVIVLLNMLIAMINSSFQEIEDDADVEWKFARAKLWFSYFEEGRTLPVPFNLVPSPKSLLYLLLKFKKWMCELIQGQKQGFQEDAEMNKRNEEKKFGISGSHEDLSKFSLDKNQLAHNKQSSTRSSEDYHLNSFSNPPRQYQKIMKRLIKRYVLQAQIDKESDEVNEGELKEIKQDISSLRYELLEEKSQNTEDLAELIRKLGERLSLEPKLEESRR

For assay [10] the target is unchanged. The experiment in a line: activation of mouse TRPC6 channel, confirmation, selectivity assay for TRPC4 activator project, cell-based, HEK293, membrane potential dye, duplicate (AID 434950;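 active = membrane potential signal rise above negative control mean plus 3 SD in both duplicates, also active in the earlier TRPC4 screen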;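 for activation: 0% = buffer only wells and 100% = acetylcholine maximal-effect wells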). To be noted: HEK293 TRPC6, membrane potential fluorescence, at 10 µM; active compounds read high.
Assay [11] has the same target. The assay is described as follows: TRPC6 potentiation by TRPC4 potentiator hits, confirmation, selectivity assay for TRPC4 potentiator project, HEK293 cells, membrane potential dye, duplicate (AID 434952;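 active = compound raising the membrane signal above positive-control mean plus 3 SD in both repeats, and a primary screen hit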). To be noted: HEK293 TRPC6, membrane potential dye fluorescence, at 10 µM, maximal acetylcholine added after compound; active compounds read high.
Assay [12] addresses Short transient receptor potential channel 4 (Mus musculus) (UniProt Q9QUQ5). The assay is described as follows: calcium flux activators in TRPC4/5HT1a cells, counter-screen for TRPC4 activator project, cell-based, second counter screen, HEK293 TRPC4/5HT1a, Fluo-4 (AID 434977;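 active = calcium signal rise above buffer-control mean plus 5 SD in both duplicates, and also a hit in the primary screen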;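 for activation: plate controls were assay buffer for no effect and maximal serotonin response for full effect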). To be noted: Fluo-4 calcium flux, at 10 µM; active compounds read high.
Assay [13] is described as follows: calcium flux inhibitors in TRPC4/5HT1a cells, confirmation, counter-screen for TRPC4 inhibitor project, cell-based, second counter screen, HEK293 TRPC4/5HT1a, Fluo-4 (AID 434978;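 active = primary screen active whose calcium signal fell more than 3 SD beyond the full-serotonin control mean in both duplicate plates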;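 note: serotonin given first at submaximal then at maximal dose after compound preincubation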). To be noted: Fluo-4 calcium flux, at 10 µM, serotonin added to trigger calcium flux; active compounds read high.
Assay [14] relates to TRPC4 (mouse), co-expressed with 5HT1a in HEK293. The assay is described as follows: calcium flux potentiators in TRPC4/5HT1a cells, confirmation, counter-screen for TRPC4 potentiator project, cell-based, second counter screen, HEK293 TRPC4/5HT1a, Fluo-4 (AID 434979;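 active = signal rise over 3 SD above mean of control wells given weak agonist, in both repeats and first screen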). To be noted: Fluo-4 calcium flux, at 10 µM, serotonin added at its EC20 dose; active compounds read high.
The nature of assay [15]: calcium flux activation in mu-opioid HEK293 cells, confirmation, counter-screen for TRPC4 activator project, cell-based, HEK293 mu-opioid receptor line (AID 449723;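 active = hit in primary screen, with calcium signal over 5 SD above buffer well mean in both duplicates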;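 note: counter screen cells carry the mu-opioid receptor alone and lack TRPC4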). To be noted: Fluo-4 calcium fluorescence, at 10 µM; active compounds read high.
A short description of assay [16]: calcium flux enhancement in mu-opioid HEK293 cells, confirmation, counter-screen for TRPC4 allosteric potentiator project, cell-based, HEK293 mu-opioid receptor line (AID 449724;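 active = calcium signal rise more than 3 SD above the low-dose agonist control mean, in both duplicate plates and the primary screen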). To be noted: Fluo-4 calcium flux, at 10 µM, compound added before EC20 DAMGO stimulus; active compounds read high.
The target of assay [17] is Short transient receptor potential channel 4 (Mus musculus) (UniProt Q9QUQ5). The experiment in a line: TRPC4 positive allosteric modulators, dose response, cell-based, HEK293 TRPC4/mu-opioid, Fluo-4 calcium, EC20 DAMGO (AID 434941;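 active = earlier screen potentiator hit that boosts the TRPC4 ion channel at some dose, with a dose response; inactive = no potentiation, no dose response, or not a prior hit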;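 note: calcium entry triggered by an EC20 dose of DAMGO at the co-expressed mu-opioid receptor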).

For part of these data: Results with a measured potency or affinity are listed apart. Active and inactive are the calls of the source.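 Rule for the calls, unless noted: active = primary screen active and over 50% activation in each of two duplicate runs; inactive = the rest.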

Regarding `CCCCN(CC)CCNC(=O)c1cc2c(=O)n(C)c3ccccc3c2s1`, the outcome in [1], in [2], in assay [5], in assay [6], in assay [7] and in assay [8] was inactive. Moreover, the call in assay [9], in assay [10], in assay [11], in assay [12], in [13] and in [15] was inactive. For the same molecule, the result in assay [16] was inactive. In addition, the potentiation was 31% (active) in assay [3], 9% (active) in assay [4] and 8.16% (active) in assay [14].
On to `CC1Cc2ccccc2N1C(=O)CSc1nc2c(c(=O)n(C)c(=O)n2C)n1Cc1ccc(F)cc1` (stereo not given), for which the outcome in assay [1], in assay [2], in assay [5], in [6], in [7] and in assay [8] was inactive. The outcome in [9], in [10], in assay [11], in assay [12], in [13] and in [15] was inactive. The result in [16] was inactive. The potentiation was 36% (active) in assay [3], 40% (active) in assay [4] and 67.1% (active) in [14].
For the molecule `O=C(O)CCNc1nc(-c2ccccc2)c2cc(Br)ccc2n1`, the result in [1], in [2], in [4], in assay [5], in [6] and in assay [7] was inactive. Also, the outcome in assay [8], in assay [9], in [10], in [11], in assay [12] and in assay [13] was inactive. The outcome in assay [15] and in assay [16] was inactive. For the same molecule, the figures for the potentiation in [3] and in [14] were 11% (active) and 24.1% (active), respectively.
Regarding `Cc1cc(OCC(=O)N(C(C)C)C(C)C)cc(C)c1Br`, the result in assay [1], in assay [2], in assay [3], in assay [5], in assay [6] and in [7] was inactive. Further, the result in assay [8], in assay [9], in assay [10], in assay [11], in assay [12] and in assay [13] was inactive. Moreover, the outcome in assay [15] and in [16] was inactive. Moreover, the values for the potentiation in assay [4] and in assay [14] were 22% (active) and 31.9% (active), respectively.
On to `CCn1c(O)c(N=NC(=O)c2cccc(S(=O)(=O)N3CCCCC3)c2)c2ccccc21`, for which the result in [1], in assay [2], in assay [3], in [4], in assay [5] and in [6] was inactive. Moreover, the outcome in [7], in [8], in assay [9], in assay [10], in assay [11] and in assay [12] was inactive. For the same molecule, the outcome in assay [13], in assay [15] and in [16] was inactive. Moreover, the potentiation in assay [14] was 6.79% (active).
In the case of `O=c1[nH][nH]c(-c2ccccc2)c1C=Nc1ccc(Cl)cc1`, the result in assay [1], in assay [2], in assay [3], in assay [4], in [5] and in assay [6] was inactive. Also, the outcome in assay [7], in [8], in assay [9], in [10], in assay [11] and in assay [12] was inactive. Moreover, the result in assay [13], in assay [15] and in assay [16] was inactive. Besides, the potentiation in assay [14] was 79.8% (active).
With `CC1CC(C)CN(CCCNC(=O)Cn2cccc2C(=O)c2ccccc2)C1` (stereo not given), the activation in assay [1] is 162% (active); in [2], 98% (active); in [10], 50.5% (active); in [12] it was 62.1% (active). Besides, the result in assay [3], in assay [4], in [5], in assay [6], in assay [17] and in assay [8] was inactive. For the same molecule, the molecule was classed as inactive in assay [9], in assay [11], in assay [13], in [14], in assay [15] and in assay [16].
For `Cc1ccc(Cl)cc1N1CCN(C(=O)c2cccc3c(=O)c(C)c(-c4ccccc4)oc23)CC1`, the result in assay [1], in assay [2], in assay [3], in assay [4], in assay [5] and in [6] was inactive. For the same molecule, the outcome in assay [7], in [8], in assay [9], in assay [10], in assay [11] and in [12] was inactive. Further, the result in assay [13], in [15] and in assay [16] was inactive. Moreover, the potentiation in [14] was 21.8% (active).
As for `C1CCN(c2nc(N3CCCC3)nc(N3CCNCC3)n2)C1`, the outcome in [1], in assay [2], in assay [3], in [4], in [5] and in assay [6] was inactive. Also, the outcome in assay [7], in assay [8], in [9], in assay [10], in assay [11] and in assay [12] was inactive. In addition, the result in assay [13], in assay [15] and in [16] was inactive. For the same molecule, the potentiation in assay [14] is 18.4% (active).
Regarding `CCOc1ccc(-n2c(SCC(=O)O)nc3sc4c(c3c2=O)CCCC4)cc1`, the result in assay [1], in [2], in assay [3], in [4], in [5] and in assay [6] was inactive. For the same molecule, the outcome in [7], in [8], in [9], in assay [10], in [11] and in [12] was inactive. Further, the outcome in [13], in assay [15] and in assay [16] was inactive. Also, in [14], the potentiation is 16.4% (active).
Consider `Cc1cc(-c2ccc(C)c(S(=O)(=O)N3CCN(C(=O)c4ccco4)CC3)c2)on1`, for which the outcome in [1], in [2], in assay [3], in assay [5], in assay [6] and in [7] was inactive. Besides, the result in assay [8], in [9], in assay [10], in assay [11], in assay [12] and in assay [13] was inactive. Further, the result in assay [15] and in assay [16] was inactive. Besides, the figures for the potentiation in [4] and in assay [14] were 46% (active) and 54.2% (active), respectively.
Turning to `O=C(c1cccc([N+](=O)[O-])c1)N1CCCC(C(=O)N2CCCCCC2)C1` (stereo not given), the result in [1], in [2], in [3], in assay [4], in assay [5] and in assay [6] was inactive. Besides, the outcome in assay [7], in [8], in assay [9], in assay [10], in assay [11] and in assay [12] was inactive. Besides, the result in assay [13], in assay [14], in assay [15] and in assay [16] was inactive.
On to `COc1ccc(Cl)cc1C(=O)NCCN(C)C`, for which the outcome in [1], in [2], in assay [3], in assay [4], in [5] and in assay [6] was inactive. Moreover, the outcome in assay [7], in assay [8], in assay [9], in assay [10], in assay [11] and in assay [12] was inactive. For the same molecule, the result in assay [13], in assay [15] and in assay [16] was inactive. In assay [14], the potentiation is 13.6% (active).
Consider `COc1c(C)cc(C(=O)C2CCCN(Cc3cccc4nccnc34)C2)cc1C` (stereo not given), for which the activation in assay [1] was 108% (active); in assay [10], 24% (active); in assay [12], 37.7% (active). Also, the outcome in [2], in assay [3], in assay [4], in assay [5], in assay [6] and in assay [17] was inactive. Besides, the outcome in assay [8], in assay [9], in [11], in assay [13], in assay [14] and in [15] was inactive. For the same molecule, in assay [16], the outcome was inactive.
Take `O=C(Nc1cccc(Cl)c1)c1cnn2cccnc12`: the outcome in [1], in [2], in [5], in assay [6], in assay [7] and in assay [8] was inactive. The outcome in assay [9], in assay [10], in assay [11], in assay [12], in assay [13] and in assay [15] was inactive. The result in assay [16] was inactive. Also, the potentiation is 16% (active) in assay [3], 14% (active) in assay [4] and 43% (active) in [14].

For the origin of these results see PubChem BioAssay.
